Assay [1] can be described thus: qHTS assay to identify small molecule antagonists of the glucocorticoid receptor (GR) signaling pathway - cell viability counter screen (AID 720693). Also: nearly all actives have a fitted effect of over 55% in size.
A short description of assay [2]: qHTS assay for identifying genotoxic compounds that show differential cytotoxicity against isogenic chicken DT40 cell lines with known DNA damage response pathways - wild type cell line (AID 743012). Also: nearly all actives have a fitted effect of over 60% in size. Also: potency is read from the fitted curve at half-maximal effect. Put shortly:
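CellTiter-Glo luminescence readout of viability in wild type DT40 cells after 40 h compound exposure at 37 C/5% CO2; 300 cells/well; reagent incubated 30 min at room temperature before reading.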

Assay [3] can be described thus: qHTS assay for identifying genotoxic compounds that show differential cytotoxicity against isogenic chicken DT40 cell lines with known DNA damage response pathways - Rad54/Ku70 mutant cell line (AID 743015). Also: nearly all actives have a fitted effect of over 60% in size. Also: potency is read from the fitted curve at half-maximal effect.
Assay [4] can be described thus: qHTS assay to identify small molecule antagonists of the androgen receptor (AR) signaling pathway - cell viability counter screen (AID 743033; also: nearly all actives have a fitted effect of over 45% in size).
Assay [5] is described as follows: qHTS assay to identify small molecule antagonists of the androgen receptor (AR) signaling pathway using the MDA cell line - cell viability counter screen (AID 743041; also: nearly all actives have a fitted effect of over 45% in size). The method in brief: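 Cytotoxicity counter screen: MDA-kb2 AR-luc cells, compound + R1881, 16 h, 37C, 0% CO2; CellTiter-Fluor added at 15.5 h, fluorescence read after 30 min.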
Assay [6] can be described thus: qHTS assay to identify small molecule antagonists of the thyroid receptor (TR) signaling pathway - cell viability counter screen (AID 743064). Also: nearly all actives have a fitted effect of over 50% in size. Also: potency is read from the fitted curve at half-maximal effect. The method in brief: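 Viability of T3-stimulated (1 nM final) GH3.TRE-Luc cells is measured by CellTiter-Fluor fluorescence after 23.5 h compound exposure at 37 °C plus 30 min reagent incubation.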
Assay [7] deals with thyroid hormone receptor (rat, GH3 cells). Description: qHTS assay to identify small molecule agonists of the thyroid receptor (TR) signaling pathway (AID 743066; calls by dose curve).
Assay [8] concerns the target Estrogen receptor (Homo sapiens) (UniProt P03372). As to the kind of experiment: qHTS assay to identify small molecule antagonists of the estrogen receptor alpha (ER-alpha) signaling pathway (AID 743069; active = well fitted curve in the direction sought with a large enough effect in the signal ratio in the repeat runs, not every such curve was filed as active; inconclusive = weak or mixed curves, or effect the other way; inactive = no such curve, though single readings can be large or run the other way; the % refers to the signal ratio; also: potency is read from the fitted curve at half-maximal effect). Put shortly: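 Beta-lactamase FRET fluorescence is read after 2 hr at room temperature with LiveBLAzer B/G substrate. Before that, ER-alpha-bla HEK293 cells sit 4 hr after plating, then receive compound plus 17beta-estradiol and incubate 18 hr at 37C.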

A short description of assay [9]: qHTS assay to identify small molecule antagonists of the estrogen receptor alpha (ER-alpha) signaling pathway - cell viability counter screen (AID 743074; calls by dose curve;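 also: HEK293 cells carrying ER-alpha-UAS-bla reporter stimulated with 17beta-estradiol; nearly all actives have a fitted effect of over 45% in size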).
For assay [10], the target named is Estrogen receptor (Homo sapiens) (UniProt P03372). Description: qHTS assay to identify small molecule agonists of the estrogen receptor alpha (ER-alpha) signaling pathway (AID 743075; calls by dose curve;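 also: HEK293 GripTite cells with ER-alpha and UAS-driven beta-lactamase reporter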).
The target is the same in assay [11]. Description: qHTS assay to identify small molecule agonists of the estrogen receptor alpha (ER-alpha) signaling pathway using the BG1 cell line (AID 743079). Also: nearly all actives have a fitted effect of over 20% in size. Also: potency is read from the fitted curve at half-maximal effect.
The nature of assay [12]: qHTS assay to identify small molecule antagonists of the estrogen receptor alpha (ER-alpha) signaling pathway using the BG1 cell line (AID 743080; calls by dose curve;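 also: BG1 cells stimulated with 17beta-estradiol alongside compound; nearly all actives have a fitted effect of over 25% in size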; also: potency is read from the fitted curve at half-maximal effect). Put shortly: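 Readout is ONE-Glo luminescence, taken 30 min at room temperature after reagent addition, preceded by a CellTiter-Fluor viability read; BG1-Luc-4E2 cells had received compound and 17beta-estradiol for 21.5 h at 37 C.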

The target in the next assay is Aromatase (Homo sapiens) (UniProt P11511). Description: qHTS assay to identify aromatase inhibitors (AID 743083). Also: nearly all actives have a fitted effect of over 55% in size. Also: potency is read from the fitted curve at half-maximal effect.
The target of assay [13] is Androgen receptor (Homo sapiens) (UniProt P10275). As to the kind of experiment: qHTS assay to identify small molecule agonists of the androgen receptor (AR) signaling pathway using the MDA cell line (AID 743040; also: nearly all actives have a fitted effect of over 20% in size). The method in brief: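 Luciferase read-out, ONE-Glo, 30 min RT. Cells: MDA-kb2 AR-luc, MMTV promoter with AR and GR response elements. Compound exposure 16 h, 37C, 0% CO2, after 5 h pre-incubation. qHTS agonist mode.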

Assay [14] has the same target. As to the kind of experiment: qHTS assay to identify small molecule antagonists of the androgen receptor (AR) signaling pathway using the MDA cell line (AID 743042; also: nearly all actives have a fitted effect of over 55% in size). The method in brief:
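MDA-kb2 breast carcinoma cells carrying MMTV-luciferase (AR/GR responsive) were co-treated with compounds and the agonist R1881 for 16 h at 37C. Inhibition read as ONE-Glo luminescence; CellTiter-Fluor fluorescence measured in parallel for cytotoxicity.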

Assay [15] is described as follows: qHTS assay to identify small molecule antagonists of the estrogen receptor alpha (ER-alpha) signaling pathway using the BG1 cell line - cell viability counter screen (AID 743081).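 Also: compound given together with 17beta-estradiol as the ER stimulus; series mostly up to about 70 µM; nearly all actives have a fitted effect of over 45% in size.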
A short description of assay [16]: qHTS assay to identify small molecule antagonists of the thyroid receptor (TR) signaling pathway (AID 743065). Also: nearly all actives have a fitted effect of over 55% in size. Also: potency is read from the fitted curve at half-maximal effect. Put shortly:
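GH3.TRE-Luc rat pituitary cells (two TREs driving luciferase) were dosed with compound, then stimulated with 1 nM T3 (final) for 23.5 h at 37 C. ONE-Glo luminescence was the read-out, with CellTiter-Fluor fluorescence as the cytotoxicity counter-screen.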

Assay [17] addresses Androgen receptor (Homo sapiens) (UniProt P10275). As to the kind of experiment: qHTS assay to identify small molecule agonists of the androgen receptor (AR) signaling pathway (AID 743036; active = well fitted activation curve with a large enough effect in the signal ratio in the repeat runs, with a control signal flat, not every such curve was filed as active; inconclusive = weak or mixed curves, or effect the other way; inactive = no such curve, though single readings can be large or run the other way; the % refers to the signal ratio). Put shortly: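 Screening used 2,000 AR-bla HEK293 cells per well, treated 16 h at 37C with test compounds in DMSO alongside positive and DMSO-only controls; beta-lactamase activity was then read by LiveBLAzer B/G FRET fluorescence after 2 h at room temperature.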

Where “and” joins values, the source holds several entries; their conditions need not be identical. Identical values can stand only once. The source holds several records for some structures; these can differ, active in one and inactive in another. Calls of active or inactive are those of the source. Unless noted, calls follow the shape of the dose curve; as a rule, active = well fitted curve in the direction sought with a large enough effect in the repeat runs; inconclusive = weak or mixed curves; inactive = no such curve, though single readings can be large; an effect the other way counts as inactive or inconclusive.

Aromatase (Homo sapiens), sequence (P11511 whole entry, looked up): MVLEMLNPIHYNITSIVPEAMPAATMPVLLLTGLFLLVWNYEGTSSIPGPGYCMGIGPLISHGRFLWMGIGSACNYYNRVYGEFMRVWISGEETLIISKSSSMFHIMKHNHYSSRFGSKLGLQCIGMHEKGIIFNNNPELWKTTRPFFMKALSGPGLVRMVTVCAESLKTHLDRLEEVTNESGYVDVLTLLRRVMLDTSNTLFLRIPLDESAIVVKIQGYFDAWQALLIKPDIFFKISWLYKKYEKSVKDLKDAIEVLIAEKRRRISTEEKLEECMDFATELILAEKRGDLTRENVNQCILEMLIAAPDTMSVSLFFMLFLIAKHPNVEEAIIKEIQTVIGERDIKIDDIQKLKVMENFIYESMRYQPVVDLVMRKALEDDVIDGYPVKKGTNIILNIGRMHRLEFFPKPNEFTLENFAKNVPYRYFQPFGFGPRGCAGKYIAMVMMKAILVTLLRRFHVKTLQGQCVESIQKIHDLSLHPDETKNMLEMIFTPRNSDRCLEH
Androgen receptor (Homo sapiens), sequence (P10275 whole entry, looked up): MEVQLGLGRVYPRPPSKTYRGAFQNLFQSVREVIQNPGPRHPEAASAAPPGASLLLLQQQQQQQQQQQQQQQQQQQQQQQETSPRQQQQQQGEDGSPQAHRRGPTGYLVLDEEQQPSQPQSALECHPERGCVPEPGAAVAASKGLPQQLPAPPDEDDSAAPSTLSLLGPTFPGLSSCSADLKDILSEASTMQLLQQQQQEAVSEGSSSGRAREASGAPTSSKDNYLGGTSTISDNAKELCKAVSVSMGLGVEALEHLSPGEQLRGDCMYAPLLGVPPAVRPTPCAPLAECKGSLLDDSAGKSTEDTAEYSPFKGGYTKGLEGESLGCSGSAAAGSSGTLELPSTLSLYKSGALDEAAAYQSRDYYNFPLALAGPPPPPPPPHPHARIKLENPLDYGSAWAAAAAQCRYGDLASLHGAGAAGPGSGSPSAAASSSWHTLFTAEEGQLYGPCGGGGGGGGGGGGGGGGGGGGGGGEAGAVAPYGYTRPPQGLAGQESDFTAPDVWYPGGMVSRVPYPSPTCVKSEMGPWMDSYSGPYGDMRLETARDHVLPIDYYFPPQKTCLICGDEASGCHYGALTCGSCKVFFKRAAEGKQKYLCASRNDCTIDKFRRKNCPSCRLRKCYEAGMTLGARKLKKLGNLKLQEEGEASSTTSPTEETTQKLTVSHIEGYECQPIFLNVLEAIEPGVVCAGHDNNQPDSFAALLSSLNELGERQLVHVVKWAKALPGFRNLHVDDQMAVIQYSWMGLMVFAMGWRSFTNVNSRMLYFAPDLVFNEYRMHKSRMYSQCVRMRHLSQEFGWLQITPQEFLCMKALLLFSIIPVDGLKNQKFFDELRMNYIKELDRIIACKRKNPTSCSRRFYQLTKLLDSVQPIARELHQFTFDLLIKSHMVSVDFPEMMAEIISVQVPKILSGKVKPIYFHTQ
Estrogen receptor (Homo sapiens), sequence (P03372 whole entry, looked up): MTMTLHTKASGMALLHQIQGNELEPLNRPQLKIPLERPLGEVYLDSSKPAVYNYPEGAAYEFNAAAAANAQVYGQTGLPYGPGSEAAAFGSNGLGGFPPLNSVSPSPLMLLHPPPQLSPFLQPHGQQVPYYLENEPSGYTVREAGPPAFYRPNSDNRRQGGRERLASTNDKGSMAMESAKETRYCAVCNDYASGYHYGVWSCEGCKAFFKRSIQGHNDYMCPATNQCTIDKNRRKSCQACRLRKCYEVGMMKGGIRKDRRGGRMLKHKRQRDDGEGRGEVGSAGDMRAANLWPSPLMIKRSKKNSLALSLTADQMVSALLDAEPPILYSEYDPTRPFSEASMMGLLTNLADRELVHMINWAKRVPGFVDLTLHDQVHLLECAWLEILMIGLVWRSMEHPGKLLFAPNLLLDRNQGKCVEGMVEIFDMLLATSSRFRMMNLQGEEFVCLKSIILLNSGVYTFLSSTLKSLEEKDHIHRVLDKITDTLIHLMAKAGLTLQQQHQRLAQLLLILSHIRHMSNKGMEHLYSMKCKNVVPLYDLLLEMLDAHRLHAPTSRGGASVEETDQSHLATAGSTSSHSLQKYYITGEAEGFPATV

Regarding `C(=NC1CCCCC1)=NC1CCCCC1`, the Potency entry in assay [1], in [4], in assay [5], in [7], in assay [9] and in assay [10] was “inactive” each time. The Potency entry in assay [2] was “inactive and 15.4 µM (active)”; in [3] it was “inactive and 3.06 µM (active)”; in [6], “inactive and 27.3 µM (active)”; in assay [8], “inactive and 3.89 µM [inconclusive] (active)”; in [11], 13.8 µM (active) and inactive; in assay [12], 2.45 µM (active) and 2.43 µM (active). Also, in the assay with Aromatase (Homo sapiens), the Potency entry is “inactive and 1.37 µM (active)”.
Take `CO[C@@H]1[C@H](OC(=O)NC(=O)CCl)CC[C@]2(CO2)[C@H]1[C@@]1(C)O[C@@H]1CC=C(C)C`: the Potency result in assay [1], in [4], in [13], in assay [14], in assay [7] and in assay [9] was “inactive” in each case. Also, the Potency result (in [11]; in [12]; in [15]; with Aromatase (Homo sapiens)) was “inactive” throughout. Moreover, the Potency in assay [2] is 0.0006 µM (active).
As to `c1ccoc1`, the Potency entry in assay [1], in assay [2], in [3], in [4], in assay [5] and in assay [6] was “inactive” each time. In addition, the Potency result in assay [16], in [7], in assay [9], in assay [10], in assay [12] and in assay [15] was “inactive” each time. Moreover, the Potency result with Aromatase (Homo sapiens) was “inactive”.
For `COC(=O)C(Br)CBr` (stereo unspecified), the Potency result in assay [1], in assay [2], in assay [3], in assay [4], in assay [5] and in assay [6] was “inactive” each time. In addition, the Potency entry in assay [16], in assay [8], in assay [9], in assay [10], in assay [11] and in assay [12] was “inactive” throughout. Moreover, the Potency entry (in [15]; with Aromatase (Homo sapiens)) was “inactive” each time.
Consider `Cl/C=C\C[N+]12CN3CN(CN(C3)C1)C2`, for which the Potency entry in [1], in [4], in assay [13], in assay [5], in assay [14] and in assay [6] was “inactive” throughout. In addition, the Potency result in assay [7], in [8], in [9], in assay [10], in assay [11] and in assay [12] was “inactive” in each case. In addition, in [15], the Potency result is “inactive”. In addition, the figures for the Potency in assay [2] and in assay [3] were 48.6 µM (active) and 43.3 µM (active), respectively. For the same compound, the compound was called inactive in assay [17].
For the compound `CC[C@H]1C[C@H]2[C@@H]3CCC4=CC(=O)CC[C@@H]4[C@H]3CC[C@]2(C)[C@H]1O`, the Potency result in assay [1], in [4], in assay [5], in assay [6], in assay [7] and in assay [10] was “inactive” each time. Moreover, the Potency result with Aromatase (Homo sapiens) was “inactive”. The Potency is 16.8 µM (active) in assay [2], 21.1 µM (active) in assay [3], 21.1 µM (active) in assay [16] and 10.6 µM (active) in assay [11].
Regarding `O=C(O)C(F)(F)C(F)(F)C(F)(F)C(F)(F)C(F)(F)C(F)(F)C(F)(F)C(F)(F)C(F)(F)C(F)(F)F`, the Potency result in assay [1], in assay [2], in assay [3], in assay [4], in assay [5] and in [6] was “inactive” throughout. Also, the Potency result (in assay [16]; in [7]; in assay [15]; with Aromatase (Homo sapiens)) was “inactive” throughout.
Turning to `COCC(C)N(C(=O)CCl)c1c(C)csc1C` (stereo unspecified), the Potency result in assay [1], in assay [4], in assay [6], in assay [16], in assay [7] and in [9] was “inactive” each time. Further, the Potency result in assay [10], in [11], in assay [12] and in assay [15] was “inactive” in each case. For the same compound, the Potency result was “inactive and 17.2 µM (active)” in assay [2]; “inactive and 17.2 µM (active)” in [3]; “inactive and 30.9 µM [inconclusive] (active)” in [8]; “inactive and 34.4 µM (active)” with Aromatase (Homo sapiens).
As for `C#CCOC(C(=O)OCCN(C)C)(c1ccccc1)c1ccccc1`, the Potency entry in assay [1], in assay [2], in assay [3], in [4], in [5] and in assay [16] was “inactive” each time. In addition, the Potency result (in [7]; in [9]; in assay [15]; with Aromatase (Homo sapiens)) was “inactive” in each case.
As for `CC(C)N(CCC(C(N)=O)(c1ccccc1)c1ccccn1)C(C)C` (stereo unspecified), the Potency entry in assay [1], in assay [2], in assay [3], in [4], in [5] and in assay [6] was “inactive” throughout. In addition, the Potency entry (in assay [16]; in [7]; in assay [9]; in assay [15]; with Aromatase (Homo sapiens)) was “inactive” throughout.
Consider `CC(=O)CCC(C)=O`, for which the Potency result in assay [1], in assay [2], in [3], in assay [4], in [5] and in assay [6] was “inactive” throughout. The Potency result in assay [16], in assay [7], in [8], in assay [9], in assay [10] and in [11] was “inactive” in each case. The Potency entry (in assay [12]; in assay [15]; with Aromatase (Homo sapiens)) was “inactive” each time.
Regarding `C=CC(C)=O`, the Potency result in [1], in assay [2], in [3], in [4], in assay [5] and in [6] was “inactive” in each case. The Potency result in assay [8], in assay [9], in [10], in [11], in assay [12] and in [15] was “inactive” in each case. Besides, in the assay with Aromatase (Homo sapiens), the Potency result was “inactive”.

The values above are taken from PubChem BioAssay (Tox21).
